# Measured potencies and affinities stand elsewhere.
# Test: A High Throughput Confirmatory Assay used to Identify Novel Compounds that Inhibit Mycobacterium Tuberculosis in the absence of Glycerol using Purified and Synthesized Compounds (5).
# Assay type: functional; call rule not given here
row,Structure (SMILES),IC90
1,Cc1cc(Br)ccc1NC(=O)c1cnc(N2CCN(c3ccccn3)CC2)c2ccccc12,> 100 µM (active)
2,Cc1[nH]c2ccccc2c1C(=O)COC(=O)c1ccc([N+](=O)[O-])s1,> 68.8 µM (active)
3,CCCc1cc(C(N)=S)ccn1,> 100 µM (active)
4,CNC(=O)CSc1nc2ccccc2c(=O)[nH]1,> 100 µM (active)
